Measurements reported in the supplement of paper PMC3334620.
Whole data set: some 33,000 sequences, median “E-score (-0.5 to 0.5)” near -0.012, cut for the highest 2% near 0.29. The sample holds the highest values, similar sequences and a random draw of the others, so the mix is not that of the screen.

biological target: T1, Ybr033w (UniProt P38073); assay: PBM E-score (8-mer binding enrichment) (E-score (-0.5 to 0.5)); higher = stronger / more preferred TF binding; details: protein concentration: 200 nM; construct: GST-full length
T1 sequence: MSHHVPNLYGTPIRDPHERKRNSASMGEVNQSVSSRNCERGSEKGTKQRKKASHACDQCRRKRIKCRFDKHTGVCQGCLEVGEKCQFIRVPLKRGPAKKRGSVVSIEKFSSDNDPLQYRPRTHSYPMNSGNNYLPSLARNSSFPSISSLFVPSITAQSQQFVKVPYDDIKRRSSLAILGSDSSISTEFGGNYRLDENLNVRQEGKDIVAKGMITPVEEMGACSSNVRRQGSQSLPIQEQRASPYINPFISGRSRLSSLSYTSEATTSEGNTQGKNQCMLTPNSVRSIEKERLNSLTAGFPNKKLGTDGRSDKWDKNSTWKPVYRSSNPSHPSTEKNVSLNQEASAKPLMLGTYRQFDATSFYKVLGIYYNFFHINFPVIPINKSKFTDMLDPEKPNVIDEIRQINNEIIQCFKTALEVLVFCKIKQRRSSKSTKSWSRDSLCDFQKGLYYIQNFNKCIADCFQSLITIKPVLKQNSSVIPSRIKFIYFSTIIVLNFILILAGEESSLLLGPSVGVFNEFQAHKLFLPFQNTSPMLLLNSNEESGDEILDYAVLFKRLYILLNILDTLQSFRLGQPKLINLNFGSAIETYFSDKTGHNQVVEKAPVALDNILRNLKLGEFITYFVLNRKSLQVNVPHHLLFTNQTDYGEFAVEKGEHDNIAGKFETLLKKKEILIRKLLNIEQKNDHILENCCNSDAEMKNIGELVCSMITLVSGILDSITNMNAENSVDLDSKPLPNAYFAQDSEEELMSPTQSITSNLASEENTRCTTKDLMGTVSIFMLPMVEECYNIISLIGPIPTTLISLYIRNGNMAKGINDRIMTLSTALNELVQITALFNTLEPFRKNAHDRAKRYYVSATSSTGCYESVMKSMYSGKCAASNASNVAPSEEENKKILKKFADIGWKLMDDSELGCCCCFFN
Procedure, shortened: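 Masliner-normalised scans of fluorescent anti-GST signal were the basis for scoring. That signal came from GST-tagged yeast transcription factors applied at about 100-200 nM to double-stranded universal all-10-mer Agilent arrays on fresh or once-stripped slides. Each ungapped eight-base word, pooled with its reverse complement, received an E-score from the Universal PBM Analysis Suite.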

| Sequence | PBM E-score |
| --- | --- |
| CAAAATTG | 0.0527 |
| AACAAACT | 0.341 |
| CAGGTGAA | 0.0712 |
| CCTGCCAG | -0.2 |
| ATACTTTA | 0.23 |
| ATACCTAA | 0.316 |
| CATAAATC | 0.146 |
| CAGTAATC | -0.0846 |
| ACTTAGCA | 0.00122 |
| GATAATCC | 0.375 |
| CAGACGAG | -0.108 |
| ACCAAGCC | -0.0301 |
| GTGTTTGA | 0.191 |
| GTCTGAGA | -0.163 |
| AGGTTGAG | -0.167 |
| ATACAAAT | 0.252 |
| CAATATCA | 0.171 |
| GGGGGTAC | -0.254 |
| GTTAAATA | 0.278 |
| AATTAGCG | 0.161 |
| AATATATA | 0.277 |
| AAAAAGTA | 0.283 |
| GATTTCAA | 0.174 |
| AATTTTCT | 0.145 |

| Sequence | PBM E-score |
| --- | --- |
| GCCGTTTA | 0.0411 |
| CGAATTAC | 0.135 |
| TAAAATGA | 0.217 |
| CTCTGCTC | -0.16 |
| ACTTATAC | 0.244 |
| ACGGAACC | -0.0347 |
| ATGGTCTC | -0.0831 |
| AGATTATC | 0.301 |
| AATATTAT | 0.335 |
| CGGATGAA | 0.371 |
| GACAAATC | 0.24 |
| ATTCCACG | -0.0625 |
| CGAGGGAA | -0.0841 |
| CTTTGTGC | -0.00737 |
| AAATAATG | 0.227 |
| GTCTTGCA | 0.0132 |
| AATAGTAA | 0.239 |
| GGATTAAA | 0.341 |
| CGGTGACG | -0.0845 |
| ACGGAAAA | 0.422 |
| ACCAACAC | -0.0108 |
| CATAGGAA | 0.0524 |
| AACTTGAG | -0.167 |
| AATTCACT | 0.249 |

| Sequence | PBM E-score |
| --- | --- |
| CATTCTGG | -0.15 |
| ACCGACCT | -0.172 |
| ACCATGAC | -0.0754 |
| CGAATCGC | -0.0798 |
| GAGAGGTA | -0.223 |
| TCTATTAA | 0.292 |
| CCGGGCAG | -0.122 |
| CACAATTC | 0.16 |
| ACAATAAC | 0.246 |
| CTTGATCC | 0.0221 |
| CAGTTATC | -0.0111 |
| ATCTACTG | 0.143 |
| AGAATATG | 0.229 |
| CAAGTCTC | -0.0267 |
| CGGGGAAA | 0.212 |
| CGCCGCAC | -0.233 |
| ATGGGAAA | 0.0136 |
| AGTACAAA | 0.114 |
| GATATACA | 0.144 |
| AAATAGAG | 0.247 |
| ATATAAAC | 0.142 |
| ACACCGAT | -0.185 |
| TAAGGTCA | 0.028 |
| ACGGGAAT | 0.0676 |

| Sequence | PBM E-score |
| --- | --- |
| GCGGATAC | 0.0188 |
| TAAATAAA | 0.301 |
| GAGAGCTC | -0.197 |
| ATATTCCG | 0.428 |
| AGTTATTA | 0.173 |
| ATATTAAC | 0.301 |
| GTATCAGA | 0.106 |
| ATATCCAT | 0.196 |
| GATAAACA | 0.298 |
| ATATTTGC | 0.222 |
| AAATTATT | 0.417 |
| CCAAGTCA | -0.0141 |
| ATATTAAA | 0.355 |
| GCTTAACA | 0.0687 |
| AGCTGGTA | -0.142 |
| TAAAATTA | 0.288 |
| TATGTTAA | 0.238 |
| ATTCATTA | 0.263 |
| AGCTCTGA | -0.0863 |
| AAATATAC | 0.312 |
| AGAAATCC | 0.0392 |
| CAATTTTA | 0.217 |
| GGAATTAA | 0.349 |
| CAATATTG | 0.199 |

| Sequence | PBM E-score |
| --- | --- |
| CCGGATTA | 0.34 |
| ATAATACC | 0.187 |
| TGGGTGAA | 0.15 |
| GCTTGAAA | 0.0485 |
| GAATAAGC | 0.189 |
| ACTGCACC | -0.018 |
| AGTATTAG | 0.174 |
| GCATTATA | 0.0824 |
| GCTAGTAA | -0.014 |
| GACGGAAA | 0.227 |
| GATTTTCA | 0.205 |
| TATCCAGA | 0.158 |
| AAACTAGG | 0.0193 |
| ATAATACG | 0.187 |
| TACTTATA | 0.12 |
| GAGTGAAA | 0.129 |
| GAAATAAA | 0.247 |
| AATTTAAG | 0.211 |
| GAAGTGAA | 0.155 |
| CATTGTAC | 0.0182 |
| CTTATATA | 0.334 |
| AGAAATTG | 0.281 |
| AGATTTTA | 0.109 |
| GCGGAAAA | 0.396 |

| Sequence | PBM E-score |
| --- | --- |
| TAAAAATA | 0.285 |
| ACCAATCC | -0.0137 |
| ACAAAGAC | 0.0319 |
| AAATAGTC | 0.0679 |
| GGATCTAA | -0.0711 |
| CGAACAAC | 0.077 |
| CTATTCAA | 0.0501 |
| AGAAATTC | 0.178 |
| AATTGATA | 0.255 |
| AAATACTT | 0.34 |
| ACCGTGAC | -0.159 |
| ACTGGAAC | 0.072 |
| GAATTACC | 0.139 |
| AAAATACT | 0.301 |
| GAAGAGCC | -0.13 |
| AAGTATAA | 0.152 |
| GTTATGGA | 0.108 |
| ACAGCACA | 0.144 |
| AAAGTGAA | 0.164 |
| ACTCTAAC | 0.17 |
| AGAAATAC | 0.104 |
| GTGCCACA | -0.302 |
| AAAGGATG | 0.163 |
| ACCTAGCA | 0.0895 |

| Sequence | PBM E-score |
| --- | --- |
| ATTCTTCA | 0.129 |
| ACTTATAG | 0.0878 |
| AATTTATC | 0.398 |
| AAATTACC | 0.164 |
| GGATTATA | 0.244 |
| ACCCACCC | 0.0336 |
| AGCACACA | -0.0313 |
| TAAAATAA | 0.261 |
| AAGCAAAA | 0.13 |
| CGCGAAGC | 0.0254 |
| GTACCCAC | -0.116 |
| AGTCCTTA | -0.049 |
| GATTCTGC | 0.0635 |
| TGTATACA | 0.341 |
| CATTACGA | 0.0351 |
| ATTATGTA | 0.312 |
| TGGGAACA | 0.111 |
| CTACTGGC | -0.052 |
| AATACTCT | 0.298 |
| AGAGGTGG | -0.156 |
| TTCCGGAA | 0.316 |
| AGCCCAGC | -0.2 |
| AAAATGAC | 0.15 |
| CAGAGCGA | 0.105 |

| Sequence | PBM E-score |
| --- | --- |
| CCTAGATA | -0.0707 |
| CGTCAAAA | 0.108 |
| TCGAATAA | 0.193 |
| GTAGATTA | 0.216 |
| ACCTATGC | -0.0454 |
| AACTACCG | 0.0353 |
| ATTAACCA | 0.0788 |
| ATGACAAG | -0.0461 |
| ATAAAATA | 0.344 |
| CATGAGGA | 0.0386 |
| ATTTTGTA | 0.246 |
| GCGGAATA | 0.293 |
| GTTATCCA | 0.0783 |
| AATTGTCA | 0.139 |
| AACCATTC | 0.166 |
| TCGGATAA | 0.335 |
| ATTTTTGG | 0.0437 |
| CAAGTTAA | 0.068 |
| ATTGCCAA | -0.00029 |
| CTGTTAAA | 0.109 |
| ACGAACAT | 0.151 |
| AGTTTATG | 0.2 |
| AAATATAG | 0.305 |
| ATAATAGA | 0.223 |

| Sequence | PBM E-score |
| --- | --- |
| AAAATTTA | 0.269 |
| ATTTTTAG | 0.179 |
| GATAAAAC | 0.323 |
| AGGAACAA | 0.402 |
| AAAAATTC | 0.228 |
| GACCATTA | 0.2 |
| CTACAAAA | 0.00298 |
| GGAATTAC | 0.291 |
| AGAGGAGG | -0.26 |
| AGGGATTA | 0.187 |
| GCACTGTA | 0.0862 |
| ACATAAGA | 0.293 |
| ATTACAAA | 0.318 |
| TATTCCGA | 0.398 |
| AGAAAATA | 0.314 |
| AGCACTTC | 0.0586 |
| AAACGCGA | 0.0304 |
| TTCAAGAA | 0.296 |
| ACAACCAT | 0.297 |
| CAAAGACA | 0.0541 |
| CGGTGCGC | -0.156 |
| GGAGGGAC | -0.188 |
| GAGGCCTC | -0.37 |
| GTACCGAC | -0.275 |

| Sequence | PBM E-score |
| --- | --- |
| AGCCACGA | -0.228 |
| AAATTGAA | 0.127 |
| ATTTTCTC | 0.201 |
| AACACTCA | 0.13 |
| TATTACAA | 0.307 |
| ATTCCGAG | 0.242 |
| TATATTGA | 0.275 |
| TCCCCTCA | -0.098 |
| CGATGAAC | -0.00159 |
| ACGCCCTG | -0.16 |
| GATTGCAA | 0.171 |
| ATGAAGAA | 0.126 |
| ATTTCTTA | 0.195 |
| AGCCTCCC | -0.254 |
| AGGGATAT | 0.0785 |
| ATGCGGCA | -0.0591 |
| TATTACGA | 0.297 |
| AAGATAAA | 0.257 |
| GTATTTTA | 0.23 |
| ACTAGTCT | -0.0233 |
| AATAATCC | 0.439 |
| CTGGAAAC | -0.0702 |
| CTTACTAA | 0.143 |
| AGTGGTCA | -0.103 |
